From publication PMC7862700, “An all-to-all approach to the identification of sequence-specific readers for epigenetic DNA modifications on cytosine” come the findings set out here.

Common to all, as to test: DAPPL (digital affinity profiling via proximity ligation, sequencing); 10 mM Tris-HCl pH 7.5, 50 mM NaCl, 1 mM DTT, 4% glycerol, room temperature, 30 min; GST-TFs on glutathione beads, 16-mer random dsDNA library, 0.1% formaldehyde crosslink after washing; high values mean tight binding
In assay [1] the target is T1, FEV (Homo sapiens, UniProt Q99581 1-238).
T1 sequence: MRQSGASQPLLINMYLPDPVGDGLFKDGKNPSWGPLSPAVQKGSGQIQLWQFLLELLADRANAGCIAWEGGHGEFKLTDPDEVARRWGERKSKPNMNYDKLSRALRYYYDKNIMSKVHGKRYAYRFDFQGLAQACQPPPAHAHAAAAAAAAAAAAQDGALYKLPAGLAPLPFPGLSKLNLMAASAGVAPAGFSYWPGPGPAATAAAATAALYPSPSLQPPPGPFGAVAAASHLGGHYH
As to conditions: protein: recombinant; tags: N-terminal GST; dsDNA, one strand shown. An outline of the steps:
(§1)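 Yeast served to express human transcription factors as GST fusions, which were then captured on glutathione beads and labelled with DNA barcodes. Pooled with a tag-only sample, they were incubated with 200 nmole of a 16-mer random double-stranded DNA library for 30 min at room temperature in Tris/NaCl/DTT/glycerol buffer, washed, crosslinked with 0.1% formaldehyde, ligated by proximity, amplified by PCR and sequenced. Dividing each hexamer's read frequency for a factor by its frequency for the tag-only sample gives the binding signal.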

The target of assay [2] is ETV5 (Homo sapiens, UniProt P41161 1-510). As to conditions: protein: recombinant; tags: N-terminal GST; dsDNA, one strand shown. An outline of the steps: as §1
ETV5, sequence (P41161 whole entry): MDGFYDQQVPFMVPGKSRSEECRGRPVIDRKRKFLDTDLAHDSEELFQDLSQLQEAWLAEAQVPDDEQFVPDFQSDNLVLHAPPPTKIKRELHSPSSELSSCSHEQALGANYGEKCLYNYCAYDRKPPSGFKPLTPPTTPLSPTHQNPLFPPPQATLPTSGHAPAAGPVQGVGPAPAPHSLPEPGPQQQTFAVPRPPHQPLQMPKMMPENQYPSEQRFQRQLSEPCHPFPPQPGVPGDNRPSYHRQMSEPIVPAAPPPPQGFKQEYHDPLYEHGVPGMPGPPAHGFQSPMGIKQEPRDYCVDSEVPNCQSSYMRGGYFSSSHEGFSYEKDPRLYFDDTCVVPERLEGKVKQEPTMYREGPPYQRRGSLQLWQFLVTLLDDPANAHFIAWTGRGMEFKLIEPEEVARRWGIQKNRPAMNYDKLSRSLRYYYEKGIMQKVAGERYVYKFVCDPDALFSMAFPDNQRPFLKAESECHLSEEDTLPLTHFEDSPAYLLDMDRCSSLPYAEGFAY
For assay [3], the target named is HSF1 (Homo sapiens, UniProt Q00613 1-529). As to conditions: protein: recombinant; tags: N-terminal GST; chain copies: 3; dsDNA, one strand shown. An outline of the steps: as §1
HSF1, sequence (Q00613 whole entry): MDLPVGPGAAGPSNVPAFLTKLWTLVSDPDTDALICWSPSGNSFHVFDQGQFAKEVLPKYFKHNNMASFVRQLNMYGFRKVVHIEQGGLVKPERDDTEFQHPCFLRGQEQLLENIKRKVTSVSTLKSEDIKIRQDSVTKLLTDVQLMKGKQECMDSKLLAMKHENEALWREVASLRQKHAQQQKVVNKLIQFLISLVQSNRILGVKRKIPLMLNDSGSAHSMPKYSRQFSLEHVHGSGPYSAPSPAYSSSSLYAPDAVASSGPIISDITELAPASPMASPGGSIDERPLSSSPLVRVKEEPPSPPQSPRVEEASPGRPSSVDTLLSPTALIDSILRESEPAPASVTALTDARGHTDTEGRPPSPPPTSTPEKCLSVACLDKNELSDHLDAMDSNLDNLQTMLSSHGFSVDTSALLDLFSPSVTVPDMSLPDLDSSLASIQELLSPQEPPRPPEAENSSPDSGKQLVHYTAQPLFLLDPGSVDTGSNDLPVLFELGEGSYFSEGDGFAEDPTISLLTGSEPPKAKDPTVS
Assay [4] deals with T2, SPIC (Homo sapiens, UniProt Q8N5J4 1-248).
T2 sequence: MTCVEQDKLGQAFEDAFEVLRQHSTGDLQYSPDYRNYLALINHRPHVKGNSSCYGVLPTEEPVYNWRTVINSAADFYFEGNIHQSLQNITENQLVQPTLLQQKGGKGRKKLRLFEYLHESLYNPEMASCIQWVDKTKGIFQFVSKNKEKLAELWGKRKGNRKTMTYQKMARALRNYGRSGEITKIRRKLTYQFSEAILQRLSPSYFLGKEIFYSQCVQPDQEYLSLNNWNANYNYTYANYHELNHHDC
As to conditions: protein: recombinant; tags: N-terminal GST; dsDNA, one strand shown. A digest of the protocol: as §1

Assay [5] has as its target ELF4 (Homo sapiens, UniProt Q99607 1-663). As to conditions: protein: recombinant; tags: N-terminal GST; dsDNA, one strand shown. An outline of the steps:
as §1

Assay [6] has as its target T3, ELK4 (Homo sapiens, UniProt P28324-2 1-405).
T3 sequence: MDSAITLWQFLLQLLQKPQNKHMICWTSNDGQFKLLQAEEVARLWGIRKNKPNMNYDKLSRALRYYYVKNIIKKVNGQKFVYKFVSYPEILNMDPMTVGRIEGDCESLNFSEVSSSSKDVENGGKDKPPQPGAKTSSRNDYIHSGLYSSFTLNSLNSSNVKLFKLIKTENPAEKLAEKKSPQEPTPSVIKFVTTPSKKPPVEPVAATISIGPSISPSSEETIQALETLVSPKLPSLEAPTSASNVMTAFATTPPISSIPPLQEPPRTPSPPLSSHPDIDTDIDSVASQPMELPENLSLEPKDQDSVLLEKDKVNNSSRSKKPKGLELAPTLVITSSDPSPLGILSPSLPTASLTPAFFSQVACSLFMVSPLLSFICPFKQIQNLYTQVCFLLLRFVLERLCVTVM
To be noted: protein: recombinant; tags: N-terminal GST; dsDNA, one strand shown. A digest of the protocol:
as §1

Assay [7] concerns the target T4, ETV2 (Homo sapiens, UniProt O00321 1-342).
T4 sequence: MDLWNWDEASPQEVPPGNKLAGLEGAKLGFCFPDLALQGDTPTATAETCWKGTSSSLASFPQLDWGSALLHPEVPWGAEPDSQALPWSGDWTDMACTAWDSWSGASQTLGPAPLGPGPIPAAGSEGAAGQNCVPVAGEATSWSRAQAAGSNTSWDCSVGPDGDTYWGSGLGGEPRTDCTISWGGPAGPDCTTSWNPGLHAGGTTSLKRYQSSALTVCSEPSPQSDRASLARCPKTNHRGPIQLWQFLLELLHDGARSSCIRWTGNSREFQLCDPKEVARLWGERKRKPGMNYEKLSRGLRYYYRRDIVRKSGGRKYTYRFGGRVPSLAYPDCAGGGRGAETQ
As to conditions: protein: recombinant; tags: N-terminal GST; dsDNA, one strand shown. An outline of the steps:
as §1

The target in assay [8] is T5, ELF3 (Homo sapiens, UniProt P78545 1-371).
T5 sequence: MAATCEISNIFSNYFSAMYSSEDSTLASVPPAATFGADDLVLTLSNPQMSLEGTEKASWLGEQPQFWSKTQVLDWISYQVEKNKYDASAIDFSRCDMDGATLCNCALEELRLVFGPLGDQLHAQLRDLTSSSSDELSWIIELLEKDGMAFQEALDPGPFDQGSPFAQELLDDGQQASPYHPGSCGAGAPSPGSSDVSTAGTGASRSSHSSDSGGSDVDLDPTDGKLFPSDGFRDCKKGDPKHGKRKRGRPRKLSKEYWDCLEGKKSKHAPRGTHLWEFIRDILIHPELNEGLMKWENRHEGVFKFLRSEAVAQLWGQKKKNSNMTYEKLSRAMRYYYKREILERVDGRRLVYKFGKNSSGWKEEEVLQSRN
As to conditions: protein: recombinant; tags: N-terminal GST; dsDNA, one strand shown. An outline of the steps: as §1

The target of assay [9] is CRX (Homo sapiens, UniProt O43186 1-299). To be noted: protein: recombinant; tags: N-terminal GST; dsDNA, one strand shown. A digest of the protocol: as §1
CRX, sequence (O43186 whole entry): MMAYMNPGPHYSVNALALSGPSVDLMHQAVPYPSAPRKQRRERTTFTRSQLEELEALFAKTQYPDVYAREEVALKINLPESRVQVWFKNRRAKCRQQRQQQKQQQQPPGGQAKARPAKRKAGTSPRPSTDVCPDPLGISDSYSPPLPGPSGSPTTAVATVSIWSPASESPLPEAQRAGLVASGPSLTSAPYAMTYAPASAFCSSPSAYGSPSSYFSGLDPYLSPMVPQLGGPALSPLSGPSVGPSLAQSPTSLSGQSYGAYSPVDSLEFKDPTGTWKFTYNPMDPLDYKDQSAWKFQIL
Assay [10] concerns the target ETV1 (Homo sapiens, UniProt P50549 1-477). To be noted: protein: recombinant; tags: N-terminal GST; dsDNA, one strand shown. A digest of the protocol: as §1

ELF4, sequence (Q99607 whole entry): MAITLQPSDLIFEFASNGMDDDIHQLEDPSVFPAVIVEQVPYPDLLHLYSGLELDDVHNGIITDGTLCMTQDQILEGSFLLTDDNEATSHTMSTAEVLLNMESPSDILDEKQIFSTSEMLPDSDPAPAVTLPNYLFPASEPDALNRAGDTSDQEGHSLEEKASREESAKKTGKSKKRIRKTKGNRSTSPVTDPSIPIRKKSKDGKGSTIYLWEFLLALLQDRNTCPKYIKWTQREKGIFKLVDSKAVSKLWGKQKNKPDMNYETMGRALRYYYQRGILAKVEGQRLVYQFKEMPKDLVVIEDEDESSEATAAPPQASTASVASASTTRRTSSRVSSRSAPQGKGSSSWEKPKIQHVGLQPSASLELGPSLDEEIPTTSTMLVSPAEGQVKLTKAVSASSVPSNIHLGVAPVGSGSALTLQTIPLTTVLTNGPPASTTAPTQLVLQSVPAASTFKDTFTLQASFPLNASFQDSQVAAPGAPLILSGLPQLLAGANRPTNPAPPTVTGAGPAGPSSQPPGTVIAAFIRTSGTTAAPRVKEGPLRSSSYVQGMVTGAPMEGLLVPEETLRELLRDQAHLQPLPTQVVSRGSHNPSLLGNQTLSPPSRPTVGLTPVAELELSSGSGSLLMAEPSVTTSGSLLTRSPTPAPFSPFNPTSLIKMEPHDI
ETV1, sequence (P50549 whole entry): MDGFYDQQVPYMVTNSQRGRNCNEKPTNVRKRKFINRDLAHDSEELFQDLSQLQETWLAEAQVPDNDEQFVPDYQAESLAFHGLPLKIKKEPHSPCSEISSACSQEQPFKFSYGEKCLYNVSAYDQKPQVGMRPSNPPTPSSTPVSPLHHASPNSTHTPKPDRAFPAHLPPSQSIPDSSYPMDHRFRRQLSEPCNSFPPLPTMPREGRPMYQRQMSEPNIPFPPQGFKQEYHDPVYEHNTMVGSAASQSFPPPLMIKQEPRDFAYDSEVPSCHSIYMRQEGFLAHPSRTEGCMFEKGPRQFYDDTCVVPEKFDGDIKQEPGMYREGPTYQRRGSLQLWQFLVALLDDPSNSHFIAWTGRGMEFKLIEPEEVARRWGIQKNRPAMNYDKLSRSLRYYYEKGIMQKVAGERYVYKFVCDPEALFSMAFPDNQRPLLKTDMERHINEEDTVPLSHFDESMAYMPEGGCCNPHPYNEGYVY

As to CTGATG, the binding signal in [1] was 1.62 fold enrichment (6-mer frequency, TF over GST control); in assay [2] it was 1.65 fold enrichment (6-mer frequency, TF over GST control); in assay [3], 1.33 fold enrichment (6-mer frequency, TF over GST control); in [4], 1.79 fold enrichment (6-mer frequency, TF over GST control); in assay [5], 1.79 fold enrichment (6-mer frequency, TF over GST control); in [6], 1.83 fold enrichment (6-mer frequency, TF over GST control). Further, the binding signal in [7] is 1.7 fold enrichment (6-mer frequency, TF over GST control); in assay [8], 1.65 fold enrichment (6-mer frequency, TF over GST control); in assay [9], 1.46 fold enrichment (6-mer frequency, TF over GST control); in [10] it was 1.61 fold enrichment (6-mer frequency, TF over GST control).
With TGTATT, the binding signal is 1.34 fold enrichment (6-mer frequency, TF over GST control) in assay [1]; 1.33 fold enrichment (6-mer frequency, TF over GST control) in assay [2]; 1.3 fold enrichment (6-mer frequency, TF over GST control) in [3]; 1.4 fold enrichment (6-mer frequency, TF over GST control) in assay [4]; 1.36 fold enrichment (6-mer frequency, TF over GST control) in assay [5]; 1.33 fold enrichment (6-mer frequency, TF over GST control) in assay [6]. Further, the binding signal in [7] was 1.32 fold enrichment (6-mer frequency, TF over GST control); in assay [8] it was 1.24 fold enrichment (6-mer frequency, TF over GST control); in assay [9], 1.56 fold enrichment (6-mer frequency, TF over GST control); in assay [10] it was 1.4 fold enrichment (6-mer frequency, TF over GST control).
On to CCTTCA, for which the binding signal in assay [1] was 1.48 fold enrichment (6-mer frequency, TF over GST control); in assay [2], 1.45 fold enrichment (6-mer frequency, TF over GST control); in assay [3], 1.36 fold enrichment (6-mer frequency, TF over GST control); in assay [4] it was 1.31 fold enrichment (6-mer frequency, TF over GST control); in assay [5], 1.42 fold enrichment (6-mer frequency, TF over GST control); in [6], 1.69 fold enrichment (6-mer frequency, TF over GST control). Moreover, the binding signal in assay [7] is 1.49 fold enrichment (6-mer frequency, TF over GST control); in [8] it was 1.4 fold enrichment (6-mer frequency, TF over GST control); in [9], 1.34 fold enrichment (6-mer frequency, TF over GST control); in assay [10] it was 1.55 fold enrichment (6-mer frequency, TF over GST control).
As for TGCCTT, the binding signal in assay [1] is 1.3 fold enrichment (6-mer frequency, TF over GST control); in assay [2], 1.36 fold enrichment (6-mer frequency, TF over GST control); in assay [3], 1.27 fold enrichment (6-mer frequency, TF over GST control); in [4] it was 1.55 fold enrichment (6-mer frequency, TF over GST control); in assay [5] it was 1.27 fold enrichment (6-mer frequency, TF over GST control); in assay [6], 1.43 fold enrichment (6-mer frequency, TF over GST control). Further, the binding signal in [7] is 1.2 fold enrichment (6-mer frequency, TF over GST control); in [8], 1.45 fold enrichment (6-mer frequency, TF over GST control); in [9], 1.33 fold enrichment (6-mer frequency, TF over GST control); in [10], 1.34 fold enrichment (6-mer frequency, TF over GST control).
With TTGAGC, the binding signal in assay [1] is 1 fold enrichment (6-mer frequency, TF over GST control); in assay [2], 1.03 fold enrichment (6-mer frequency, TF over GST control); in [3] it was 1.03 fold enrichment (6-mer frequency, TF over GST control); in assay [4] it was 1.18 fold enrichment (6-mer frequency, TF over GST control); in [5], 1.06 fold enrichment (6-mer frequency, TF over GST control); in assay [6], 1.04 fold enrichment (6-mer frequency, TF over GST control). The binding signal in [7] is 1.07 fold enrichment (6-mer frequency, TF over GST control); in [8], 1.13 fold enrichment (6-mer frequency, TF over GST control); in assay [9], 1.28 fold enrichment (6-mer frequency, TF over GST control); in [10], 1.1 fold enrichment (6-mer frequency, TF over GST control).
Take CCTCCG: the binding signal is 1.45 fold enrichment (6-mer frequency, TF over GST control) in [1]; 1.34 fold enrichment (6-mer frequency, TF over GST control) in [2]; 1.01 fold enrichment (6-mer frequency, TF over GST control) in assay [3]; 1.62 fold enrichment (6-mer frequency, TF over GST control) in assay [4]; 1.38 fold enrichment (6-mer frequency, TF over GST control) in assay [5]; 1.36 fold enrichment (6-mer frequency, TF over GST control) in assay [6]. Moreover, the binding signal in [7] was 1.33 fold enrichment (6-mer frequency, TF over GST control); in assay [8], 1.32 fold enrichment (6-mer frequency, TF over GST control); in [9], 1.07 fold enrichment (6-mer frequency, TF over GST control); in assay [10] it was 1.4 fold enrichment (6-mer frequency, TF over GST control).
Consider CTCGCG, for which the binding signal is 1.35 fold enrichment (6-mer frequency, TF over GST control) in assay [1]; 1.48 fold enrichment (6-mer frequency, TF over GST control) in [2]; 1.55 fold enrichment (6-mer frequency, TF over GST control) in assay [3]; 1.3 fold enrichment (6-mer frequency, TF over GST control) in [4]; 1.48 fold enrichment (6-mer frequency, TF over GST control) in assay [5]; 1.59 fold enrichment (6-mer frequency, TF over GST control) in assay [6]. Besides, the binding signal in assay [7] is 1.39 fold enrichment (6-mer frequency, TF over GST control); in assay [8], 1.53 fold enrichment (6-mer frequency, TF over GST control); in [9] it was 1.3 fold enrichment (6-mer frequency, TF over GST control); in assay [10] it was 1.47 fold enrichment (6-mer frequency, TF over GST control).
AAAAGT: the binding signal is 1.04 fold enrichment (6-mer frequency, TF over GST control) in assay [1]; 1.06 fold enrichment (6-mer frequency, TF over GST control) in assay [2]; 1.06 fold enrichment (6-mer frequency, TF over GST control) in assay [3]; 1.1 fold enrichment (6-mer frequency, TF over GST control) in assay [4]; 1.1 fold enrichment (6-mer frequency, TF over GST control) in [5]; 1.24 fold enrichment (6-mer frequency, TF over GST control) in [6]. For the same sequence, the binding signal in assay [7] was 1.03 fold enrichment (6-mer frequency, TF over GST control); in assay [8] it was 1.12 fold enrichment (6-mer frequency, TF over GST control); in [9], 1.09 fold enrichment (6-mer frequency, TF over GST control); in assay [10], 1.13 fold enrichment (6-mer frequency, TF over GST control).
